Results as given in PubChem BioAssay AID493113 (Johns Hopkins Ion Channel Center, 2011).
Potency and affinity values are given separately. Active and inactive are the calls of the source.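 The calls were made as follows: active = compound that boosts KCNQ2 potassium channel current at some tested dose and yields a dose response curve; inactive = no boost at any tested dose or no curve.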

Molecular target: Potassium voltage-gated channel subfamily KQT member 2 (Rattus norvegicus) (UniProt O88943)
Experiment: rat KCNQ2 current potentiators – automated patch clamp, KCNQ2-CHO cells, SAR follow-up (AID 493113)
Conditions: series mostly up to 30 µM

Chain of Potassium voltage-gated channel subfamily KQT member 2 (Rattus norvegicus) (O88943 whole entry, looked up): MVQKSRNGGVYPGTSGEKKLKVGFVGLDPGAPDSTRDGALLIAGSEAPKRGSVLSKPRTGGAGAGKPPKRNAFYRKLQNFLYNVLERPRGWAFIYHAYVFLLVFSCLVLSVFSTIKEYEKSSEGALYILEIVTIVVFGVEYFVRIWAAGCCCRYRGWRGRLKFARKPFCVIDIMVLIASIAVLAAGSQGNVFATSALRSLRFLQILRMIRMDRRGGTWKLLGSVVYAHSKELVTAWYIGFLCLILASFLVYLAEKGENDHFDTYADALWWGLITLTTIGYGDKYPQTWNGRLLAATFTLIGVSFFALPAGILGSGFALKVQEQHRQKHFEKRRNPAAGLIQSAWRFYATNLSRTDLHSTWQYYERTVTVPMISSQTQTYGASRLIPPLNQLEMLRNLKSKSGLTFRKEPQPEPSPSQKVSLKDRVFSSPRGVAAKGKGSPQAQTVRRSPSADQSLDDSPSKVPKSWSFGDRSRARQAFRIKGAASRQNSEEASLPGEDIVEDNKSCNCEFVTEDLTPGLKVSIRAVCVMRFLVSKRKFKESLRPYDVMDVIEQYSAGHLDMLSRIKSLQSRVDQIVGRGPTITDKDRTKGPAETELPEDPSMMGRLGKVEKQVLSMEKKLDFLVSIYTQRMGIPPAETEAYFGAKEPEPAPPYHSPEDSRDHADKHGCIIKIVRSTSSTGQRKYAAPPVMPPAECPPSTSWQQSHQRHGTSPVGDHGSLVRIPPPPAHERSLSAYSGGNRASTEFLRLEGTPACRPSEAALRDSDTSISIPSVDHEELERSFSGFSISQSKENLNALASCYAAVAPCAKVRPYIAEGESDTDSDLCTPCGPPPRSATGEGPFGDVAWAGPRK

outcome, inactive:
CC(=O)Nc1c(C)cc(C)cc1C
CCC(=O)Nc1c(C)cc(C)cc1C
Cc1cc(C)c(NC(=O)C23CCC(C)(C(=O)O2)C3(C)C)c(C)c1 (configuration not stated)
Cc1cc(C)cc(NC(=O)C2CC3CCC2C3)c1 (configuration not stated)
Cc1ccc(C(=O)Nc2c(C)cc(C)cc2C)cc1
Cc1cc(C)c(NC(=O)c2ccc3ccccc3c2)c(C)c1
Cc1cc(C)c(NC(=O)c2cccc(C(F)(F)F)c2)c(C)c1
O=C(Nc1ccccc1)C1CC2CCC1C2 (configuration not stated)
Cc1cc(C)c(NC(=O)C23CC4CC(CC(C4)C2)C3)c(C)c1
O=C(Nc1ccc(F)cc1)C1CC2CCC1C2 (configuration not stated)
Cc1cc(C)c(NC(=O)C(C)(C)C)c(C)c1
Cc1cc(C)c(NC(=O)c2cc(C(F)(F)F)cc(C(F)(F)F)c2)c(C)c1
Cc1cc(C)c(NC(=O)c2ccc(C(F)(F)F)cc2)c(C)c1
Cc1cc(C)c(NC(=O)c2ccc(Cl)c(Cl)c2)c(C)c1
O=C(Nc1ccc(C(F)(F)F)cc1)C1CC2CCC1C2 (configuration not stated)
O=C(Nc1ccccn1)C1CC2CCC1C2 (configuration not stated)
Cc1cc(C)c(NC(=O)c2ccccc2)c(C)c1
